Several values for one entry are separate records, joined by “and”; a condition that tells them apart may be missing. Equal entries are not always repeated. Where a structure was tested more than once in an assay, its records may differ in their call. Activity calls are given as the source filed them. The calls were made as follows: active = hit-call score of the fitted dose curve at least 0.9, where 1 is the maximum; inactive = score below 0.9.
Assay: BSK_4H_Eotaxin3: BioMAP Diversity Plus: 4H Assay for Eotaxin 3 Biomarker Activity (AID 2283000)
Details: primary human endothelial cells (HUVEC); actives raise or lower the signal
Experimental: BSK_4H is a cell-based, multiplexed-readout assay that uses umbilical vein endothelium, a human vascular primary cell, with measurements taken at 24 hours after chemical dosing in a 96-well plate.BSK_4H_Eotaxin3 is an assay component measured in the BSK_4H assay. It measures Eotaxin-3 antibody related to regulation of gene expression using ELISA technology.Data from the assay component BSK_4H_Eotaxin3 was analyzed into 1 assay endpoint. This assay endpoint, BSK_4H_Eotaxin3, was analyzed with bidirectional fitting relative to DMSO as the negative control and baseline of activity. Using a type of binding reporter, gain or loss-of-signal activity can be used to understand changes in the signaling as they relate to the gene CCL26. Furthermore, this assay endpoint can be referred to as a primary readout, because this assay has produced multiple assay endpoints where this one serves a signaling function. To generalize the intended target to other relatable targets, this assay endpoint is annotated to the cytokine intended target family, where the subfamily is chemotactic factor.
The levels of cell surface (or secreted, indicated by the prefix "s") biomarker endpoints were measured by ELISA. Overt cytotoxicity to cells in confluent adherent cultures (all systems other than the BT system) was assessed by measuring total protein levels using sulforhodamine B (SRB) staining in parallel cultures at the time of biomarker measurements, indicated as SRB endpoints. For proliferation assays for adherent cell types, individual cell types are cultured at sub-confluence and relative cell numbers quantified by SRB staining at time points optimized for each system (48 h: 3C and CASM3C systems; 72 h: BT and HDF3CGF systems; 96 h: SAg system). SRB was performed by staining cells with 0.1% SRB after fixation with 10% TCA and reading wells at 560 nm.Viability and proliferation of PBMC (T cells) was quantified by Alamar Blue reduction for the SAg and BT systems. For PBMC viability (referred to as PBMC Cytotoxicity within the assay endpoint names), cells were plated (75,000/well in a 96-well plate) and then chemical samples added for 1 h before addition of activators, SEB and TSST-1 (20 ng/mL final concentration each). Cells were incubated for 90 h. Then, Alamar Blue (20 uL/well) (Invitrogen, Cat DAL1100) was added for 6 h, and the plates were read with a fluorescence microplate reader at 546/580 nm (excitation/emission). For PBMC proliferation, cells were plated and activated as above but incubated for only 16 h prior to addition of Alamar Blue. Plates were read after 6 h.

Row | Structure (SMILES) | AC50 | outcome
1 | C=C(C)C(=O)OCCC(F)(F)C(F)(F)C(F)(F)C(F)(F)C(F)(F)C(F)(F)F | 20 µM (active) | inactive
2 | CCCOC(=O)c1ccc(O)cc1 |  | inactive
3 | C[C@@H]1C[C@H]2[C@@H]3CCC4=CC(=O)C=C[C@]4(C)[C@@]3(F)[C@@H](O)C[C@]2(C)[C@@]1(O)C(=O)COP(=O)(O)O | 8.66 µM (active) | inactive
4 | CN(C)C=O |  | inactive
5 | OCCC(F)(F)C(F)(F)C(F)(F)C(F)(F)C(F)(F)C(F)(F)C(F)(F)C(F)(F)F | 46 µM (active) and 14.9 µM (active) | inactive
6 | CN1CCN(c2ccccc2/C=C2\SCCN(c3ccc(Cl)c(Cl)c3)C2=O)CC1 |  | inactive
7 | CCCCCCCCCCCCCC[N+](C)(C)C | 2.93 µM (active) | 
8 | CCCCCCCC(=O)O |  | inactive
9 | CC[C@H](c1ccc(O)cc1)[C@@H](CC)c1ccc(O)cc1 | 27.6 µM (active) | 
10 | c1ccc2cc3c(ccc4ccccc43)cc2c1 | 2.48 µM (active) | 
11 | CCCCCCC(=O)O |  | inactive
12 | Oc1cc2ccccc2c2ccccc12 | 7.88 µM (active) | 
13 | CC(C)(C)CC(C)(C)c1ccc(O)c(-n2nc3ccccc3n2)c1 |  | inactive
14 | CCCCCCCCCCCCCCCS(=O)(=O)Oc1ccccc1 |  | inactive
15 | c1ccc2c(c1)Cc1ccccc1-2 |  | inactive
16 | CCCCCCCCCCCCc1ccccc1S(=O)(=O)O |  | inactive
17 | O=C(O)Cc1cc(I)c(Oc2cc(I)c(O)c(I)c2)c(I)c1 |  | inactive
18 | CC(O)CO (stereo not given) |  | inactive

Row | Structure (SMILES) | AC50 | outcome
19 | CCCCC(CC)COC(=O)CCCCC(=O)OCc1ccccc1 (stereo not given) |  | inactive
20 | ClC1=C(Cl)C(Cl)(Cl)C(Cl)=C1Cl | 7.45 µM (active) | 
21 | CC[C@H](C)[C@@H](C(=O)O)n1sc2ccccc2c1=O |  | inactive
22 | NC(=O)N1C(=O)C(C(=O)c2cc(Cl)cs2)c2cc(F)c(Cl)cc21 (stereo not given) | 14.9 µM (active) | 
23 | CN1CCC[C@H]1c1cccnc1 |  | inactive
24 | OCCC(F)(F)C(F)(F)C(F)(F)C(F)(F)C(F)(F)C(F)(F)F | 0.436 µM (active) | inactive
25 | CCN(CC)CCNc1ccc(CNC=O)c2sc3ccc(OC)cc3c(=O)c12 | 29.2 µM (active) | 
26 | O=C(OCCOCCOC(=O)c1ccccc1)c1ccccc1 |  | inactive
27 | CCCCC(CC)COC(=O)CCCCC(=O)OCC(CC)CCCC (stereo not given) |  | inactive
28 | CCOC(=O)CC(O)(CC(=O)OCC)C(=O)OCC |  | inactive
29 | NCC(F)(F)C(F)(F)C(F)(F)C(F)(F)C(F)(F)C(F)(F)C(F)(F)F |  | inactive
30 | CCCOc1sc(C(=O)N2CCC(c3cc(CN)ccc3F)CC2)c(C)c1Br | 9.89 µM (active) | 
31 | Cc1cc(C)c(O)c(C)c1 |  | inactive
32 | CC(C)(C)c1cccc(C(C)(C)C)c1O |  | inactive
33 | CCCCCCCCC(=O)O |  | inactive
34 | OC1CCCCC1 |  | inactive
35 | CCCCCCCCCCCCN1CCCC1=O | 36.9 µM (active) | 
36 | CCCCCCCCOC(=O)CCCCCCCCC(=O)OCCCCCCCC |  | inactive

Reference: PubChem BioAssay (EPA / NIEHS)
